The values below come from PubChem BioAssay (NCI).

What all share (test): NCI-60 one-dose screen, 48 h (100 = growth as untreated, 0 = no growth, -100 = all killed)
Conditions in all cases: 10 µM unless noted

Assay [1] deals with NCI-H23 lung.
Assay [2] concerns NCI-H226 lung.
The subject of assay [3] is NCI-H322M lung.
Assay [4] relates to HOP-62 NSCLC.
For assay [5], the system named is NCI-H460 lung.
For assay [6], the system named is HOP-92 NSCLC.
Assay [7] deals with NCI-H522 lung.
The subject of assay [8] is A549/ATCC NSCLC.
The test system of assay [9] is 786-0 renal.
The subject of assay [10] is COLO 205 colon.

Compounds without any hit were thinned out: in the full panel of roughly 83,000, 20% have a hit.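 Cells were grown in 96-well plates and exposed to the test compound at a single concentration for 48 hours; results are reported as percent growth, with values below 10 considered active.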 Unmarked numbers belong to inactive results. The source made the active and inactive calls.

Take `COc1cc(/C=C/c2cc(/C=C/c3ccc(O)c(OC)c3)n(-c3c(Cl)cccc3Cl)c(=O)n2)ccc1O`: the growth is 29% in [1]; 48.8% in [2]; 72.7% in assay [3]; 50.6% in assay [4]; 70.8% in assay [5]; 78.7% in [6]. For the same compound, the growth in assay [7] was 9.89% (active); in assay [8], 44.1%; in assay [9], 29.7%; in assay [10], 71.8%.

With `COc1ccc(S(=O)(=O)N2CCCCC2)cc1NC(=O)c1[nH]c(C)c2c1CCCCC2=O`, the growth is 26% in [1]; 46.2% in assay [2]; 31.8% in assay [3]; 26% in assay [4]; 34.8% in assay [5]; 26.9% in [6]. Besides, the growth in [7] is 7.18% (active); in assay [8], 28.2%; in assay [9], 32.3%; in assay [10] it was 22.9%.

As for `COc1ccc(-n2nc(C)c3c(Oc4ccc(NC(=O)Nc5c(Cl)cccc5Cl)cc4)ncnc32)cc1`, the growth is 98.3% in assay [1]; 107% in assay [2]; 96.8% in assay [3]; 97.7% in assay [4]; 101% in [5]; 98% in assay [6]. The growth in [7] was 93.6%; in assay [8], 103%; in assay [9], 110%; in assay [10], 99%.

`O=C(CCl)Oc1ccc(-c2ccccc2)c(Br)c1`: the growth is 100% in assay [1]; 96.4% in [2]; 105% in [3]; 107% in assay [4]; 104% in assay [5]; 92% in [6]. In addition, the growth in [7] is 107%; in assay [8], 106%; in assay [9], 105%; in assay [10], 108%.

Take `C=C1C(=O)O[C@H]2[C@H]1CC/C(COC(=O)NCc1ccc(OC)c(OC)c1)=C\CC[C@@]1(C)O[C@@H]21`: the growth in [1] is 45.8%; in assay [2] it was 85.9%; in assay [3], 97.6%; in [4], 87.8%; in [5], 87.8%; in [6], 66.2%. The growth was -65.5% (active) in assay [7], 97.9% in [8], 81.6% in assay [9] and 8.26% (active) in assay [10].

For `CC(C)(CCCN=C(N)Nc1ccc(Cl)cc1)c1ccc(F)cc1`, the growth in [1] was 55.6%; in assay [2] it was 95.6%; in assay [3], 70.9%; in [4] it was 69.2%; in [5] it was 46.1%; in [6], 28%. In addition, the growth was 62% in assay [7], 79.6% in [8], 73.4% in assay [9] and -54% (active) in [10].

In the case of `C=CC(=O)Nc1cccc(-c2nc(SC)nc(NCCN3CCOCC3)c2C#N)c1`, the growth in assay [1] is 92.5%; in assay [2], 97.1%; in [3], 94.2%; in assay [4], 99.9%; in [5] it was 101%; in assay [6], 76.1%. Besides, the growth in assay [7] was 76%; in assay [8], 101%; in [9] it was 87.5%; in [10], 114%.

Take `O=C(/C=C/C=C/c1ccc2c(c1)OCO2)N/N=C\c1ccc(O)cc1O`: the growth in assay [1] was 30%; in [2], 37.6%; in assay [3] it was 17.8%; in assay [4] it was 27.1%; in assay [5], 14%; in assay [6], 53.4%. For the same compound, the growth was 21.1% in assay [7], 36.1% in assay [8], 29% in [9] and 14% in assay [10].

In the case of `COc1cc2c(cc1O)CC[C@@H]1[C@@H]2CC[C@]2(C)[C@@H](OCCN(C)C)CC[C@@H]12`, the growth is 42.3% in [1]; 76.5% in assay [2]; 51.3% in assay [3]; 59.9% in assay [4]; 39.6% in assay [5]; 48.6% in assay [6]. Further, the growth in assay [7] is 18.4%; in assay [8], 66.5%; in assay [9] it was 57.9%; in [10] it was 58.8%.

For the compound `O=c1oc2c(C(F)(F)F)cccc2cc1-c1csc(Nc2ccc(OCCF)cc2)n1`, the growth is 24.2% in assay [1]; 17.3% in assay [2]; 31% in assay [3]; 22.5% in assay [4]; 4.07% (active) in assay [5]; 27.4% in assay [6]. In addition, the growth in assay [7] was -42.9% (active); in assay [8], 18.1%; in [9], 9.77% (active); in assay [10] it was -71.8% (active).

Turning to `O=C(NCCN1CCOCC1)Nc1ccc(-c2cc3c(Nc4ccc(Oc5cccc(C(F)(F)F)c5)c(Cl)c4)ncnc3s2)cc1`, the growth is 27.4% in [1]; 26.3% in [2]; 18.7% in assay [3]; -26% (active) in [4]; -39.8% (active) in [5]; 16.4% in assay [6]. Moreover, the growth in assay [7] was 27.3%; in [8], 4.01% (active); in assay [9], -43% (active); in [10], -56.7% (active).

In the case of `Cc1cc2nc(NC(=O)CN3CCN(CCN4C(=O)c5cccc6cccc(c56)C4=O)CC3)sc2cc1C`, the growth in [1] was 89%; in assay [2] it was 89.2%; in assay [3], 85.2%; in [4], 94.9%; in [5], 91.7%; in assay [6], 74.9%. The growth in assay [7] is 87.3%; in assay [8] it was 70.3%; in assay [9] it was 82.8%; in assay [10], 99.6%.

On to `N#Cc1cnn(-c2nc3c(Cl)cccc3s2)c1N`, for which the growth was 82.6% in assay [1]; 76.2% in assay [2]; 95% in assay [3]; 81.3% in [4]; 73.4% in [5]; 38.8% in assay [6]. Besides, the growth in assay [7] was 67.7%; in assay [8] it was 83.6%; in assay [9], 89.4%; in assay [10] it was 92.3%.
